# In PubChem BioAssay AID588778 (Southern Research Institute, 2011):
# Among all 10,000 compounds or so, fewer than 10 were called active. How the calls were made is not given here. These entries were drawn from the full list.
# Assay: Vibrio cholerae motility inhibitors, OD read-out (AID 588778)
# Conditions: stronger effect = higher value
# [1] = measured here: bacterial viability at 10 ug/mL
SMILES,inhibition (concentration not given here),inhibition [1] [%]
CCOC(=O)c1ccc(CNC(=O)CCC(=O)O)cc1,2.35% (inactive),-10.3
O=C(CCC(=O)Nc1ccccc1Cl)NNC(=O)Nc1ccc(F)cc1F,-13.9% (inactive),-8.28
O=C(c1c(F)cccc1F)N1CCN(C(c2ccccc2)c2ccccc2)CC1,11.9% (inactive),-2.62
O=C(NC(=S)NNC(=O)c1cnccn1)c1ccc(F)cc1,17.5% (inactive),4.07
CCSc1nnc(NC(=O)c2ccc(Br)s2)s1,-21.3% (inactive),-10.2
O=C(O)CCc1ccc(-c2cccs2)n1-c1cc(Cl)ccc1Cl,5.81% (inactive),-0.02
CCc1ccccc1OCCCCn1c2ccccc2c2ccccc21,-30.3% (inactive),-15.4
COCCSc1ccccc1C(=O)NCc1ccc(S(N)(=O)=O)cc1,4.8% (inactive),5.23
CCCC(=O)N1CCN(c2ccc(NC(=O)COc3ccc(C)c(C)c3)cc2Cl)CC1,10.7% (inactive),4.97
O=C(Nc1nnc(C(F)(F)F)s1)C(Sc1ccccc1)c1ccccc1 (stereo not drawn),-9.96% (inactive),-4.95
O=C(Cc1ccccc1Cl)c1ccc(O)c(O)c1O,12.7% (inactive),2.63
COc1cc(OC)c(NC(=O)c2csc3ccccc23)cc1Cl,4.43% (inactive),1.11
COC(C(=O)Nc1cc([N+](=O)[O-])ccc1C)c1ccccc1 (stereo not drawn),3.61% (inactive),-3.16
O=C(OCc1ccccc1F)c1ccc([N+](=O)[O-])cc1Cl,45.5% (inactive),18.5
Cn1ncc(C#N)c1NC(=O)C1CC(c2c(F)cccc2Cl)=NO1 (stereo not drawn),15.8% (inactive),10.8
Cn1nc([N+](=O)[O-])nc1Sc1nnc(-c2cccnc2)o1,44.4% (inactive),15.6
COc1cc2c(NCc3ccccc3)cc(O)c(CC(=O)Nc3ccc(Cl)cc3)c2cc1OC,8.57% (inactive),1.46
Cc1ccc(-c2c(C(=O)NNC(=S)NCC3CCCO3)csc2C)cc1 (stereo not drawn),17.3% (inactive),-2.95
Cc1ccccc1NC(=S)NC1CCCC1,-3.76% (inactive),-1.53
O=C(CSc1nc2ccccc2s1)NNC(=S)Nc1ccc(F)c(Cl)c1,47.6% (inactive),18.2
Cc1ccc2c(c1)C(=O)C(=O)N2,26.8% (inactive),12.9
Cc1nc(Oc2ccc3c(c2)OCO3)c2cc(-c3ccccc3)sc2n1,6.33% (inactive),0.3
Cc1ccc2cccc(OCc3nnc(-c4ccccc4)o3)c2n1,14.5% (inactive),-1.8

SMILES,inhibition (concentration not given here),inhibition [1] [%]
COC(=O)c1ccc2ccn(CC(N)=O)c2c1,8.78% (inactive),7.37
COc1cccc(/C=C/C2=NN(c3ccc(Cl)c(Cl)c3)C(c3cccc(OC)c3OC)C2)c1OC (stereo not drawn),26.7% (inactive),13.6
Cc1ccccc1NC(=O)NC1CCS(=O)(=O)C1 (stereo not drawn),-0.46% (inactive),-4.02
C=CCOc1cccc(CNc2ccc3[nH]c(=O)[nH]c3c2)c1,33.7% (inactive),18.3
Cc1ccc2nc(-c3cccnc3)cc(C(=O)Nc3ccc4c(C)cc(=O)oc4c3)c2c1,-7.04% (inactive),9.26
O=C(O)Cc1ccc(NC(=O)c2cccnc2C(=O)O)cc1,-4.82% (inactive),-2.46
Cc1ccc(NC(=O)c2ccccc2NC(=O)Cc2ccc(Cl)cc2)cc1C,11.1% (inactive),19.3
O=C1C(c2ccccn2)=C(O)c2ccccc21,14.8% (inactive),4.31
O=C(NCCSCc1ccco1)Nc1ccccc1,22.3% (inactive),0.29
O=C(CSCc1ccc([N+](=O)[O-])cc1)N1CCN(c2cccc(Cl)c2)CC1,-5.85% (inactive),-3.47
Cc1cc2[nH]c(=S)n(Cc3ccccc3Cl)c2cc1C,-26.6% (inactive),-12.9
O=C(NC(=O)C(Cl)(Cl)Cl)NC1CCCC1,-16.4% (inactive),3.96
O=C(NC(=S)Nc1ccccc1C(=O)NC1CCCCC1)c1ccco1,3.43% (inactive),7.92
CCn1ccc(C(=O)Nc2ccc(C(F)(F)F)cc2Cl)n1,-7.69% (inactive),-1.52
Cc1cc(N2C(=O)CC(Cc3ccc(Cl)cc3)C2=O)no1 (stereo not drawn),1.86% (inactive),-6.9
O=C(CC(NC(=S)Nc1ccccc1)c1ccccc1)c1ccccc1 (stereo not drawn),15.4% (inactive),5.66
CC(C)C(C(=O)O)c1ccc([N+](=O)[O-])cc1 (stereo not drawn),6.16% (inactive),-2.35
COc1ccc([N+](=O)[O-])cc1CSc1ccccn1,-1.69% (inactive),-0.75
CC(C)CNC(=S)NNC(=O)CC(C)O (stereo not drawn),52.6% (inactive),22.3
CSCCC(C(=O)O)n1c(-c2ccc3ccccc3n2)n[nH]c1=S (stereo not drawn),-9.7% (inactive),-4.1
Cc1ccc(C(C)C)c(OCCSc2nc3ccccc3n2CC(O)CO)c1 (stereo not drawn),6.25% (inactive),-5.04
O=C(O)CCn1c2ccccc2c2ccccc21,15.5% (inactive),-1.8
COc1ccc(NC(=O)c2cc(S(=O)(=O)N3CCOCC3)c(Cl)cc2Cl)c([N+](=O)[O-])c1,-16.3% (inactive),-8.39

SMILES,inhibition (concentration not given here),inhibition [1] [%]
O=C(NCc1ccc(Cl)c(Cl)c1)c1ccc(Br)o1,20.3% (inactive),4.03
COc1ccc2cnn(-c3ccccc3)c(=O)c2c1OC,12% (inactive),4.55
CCOc1cc(C(=S)N2CC(C)OC(C)C2)cc(I)c1OCC(=O)N1CCCC1 (stereo not drawn),11% (inactive),5.69
CC(C)(O)C#Cc1ccc(C(=O)NC2CCCCC2)cc1,12.9% (inactive),20.2
Cc1cc(=O)[nH]c2c1cnn2Cc1ccccc1,49.6% (inactive),17.8
Cc1c(NC(=O)C2CC(c3c(F)cccc3Cl)=NO2)c(=O)n(-c2ccccc2)n1C (stereo not drawn),0.12% (inactive),-4.39
CC1(C(=O)NN2CCOCC2)CC1(Cl)Cl (stereo not drawn),1.9% (inactive),-3.31
CC(=O)c1cccc(NC(=O)C2CC(=O)N(Cc3ccccc3)C2)c1 (stereo not drawn),-14% (inactive),-3.46
C#CCOc1c(Br)cc(/C=C/[N+](=O)[O-])cc1OC,33.7% (inactive),7.02
COc1ccc(C(=O)NCc2ccoc2C(=O)O)cc1,16.5% (inactive),8.04
O=C(Cn1cnc2ccccc2c1=O)c1ccc(Br)cc1,-17.8% (inactive),-8.61
Cc1cc(C)n2nc(Cc3ccccc3)c(-c3cccc4ccccc34)c2n1,0.73% (inactive),8.65
O=CN1Cc2ccccc2-c2ccccc2C1,6.8% (inactive),3.25
O=C(CNC(=S)NC(=O)c1ccc(F)cc1)c1ccccc1,-64% (inactive),-21.1
O=C(c1ccccc1Oc1ccc(C(F)(F)F)cc1[N+](=O)[O-])N1CCOCC1,-15.4% (inactive),-2.04
CN1CCN(C(=O)c2ccccc2NC(=O)Nc2ccccc2)CC1,15.9% (inactive),1.65
COc1cccc(/C=C(\C#N)c2ccccc2)c1OC(C)C,22.8% (inactive),-2.34
COc1ccc(C2/C(=C(\O)c3ccc(C)cc3)C(=O)C(=O)N2c2ncc(S(=O)(=O)c3ccc([N+](=O)[O-])cc3)s2)cc1 (stereo not drawn),-0.505% (inactive),-2.23
Cc1cc(NC(=O)CC2C(=O)N(c3ccccc3)C(=S)N2CCc2ccc(F)cc2)no1 (stereo not drawn),13.3% (inactive),9.96
Cc1ccc(NNC(=O)C(c2ccccc2)c2ccccc2)cc1,7.31% (inactive),10
Cc1ccc(CN2CC(C(=O)O)CC2=O)cc1 (stereo not drawn),14.2% (inactive),-5.3
Cc1ccccc1NC(=O)NNc1ccc(F)cc1,15.9% (inactive),1.32
CCOC(=O)c1sc(NC(=O)COc2ccc(Cl)cc2Cl)cc1C,19.1% (inactive),13.9

SMILES,inhibition (concentration not given here),inhibition [1] [%]
CCOc1ccc2nc(SCC(=O)Nc3ccc4c(c3)OCO4)[nH]c2c1,4.79% (inactive),2.6
Cn1cc(C2CC(=O)N(c3c(Cl)cccc3Cl)C2=O)c2ccccc21 (stereo not drawn),-0.44% (inactive),3.05
CC12CCC(C(=O)NCc3ccc4c(c3)OCO4)(c3nc4ccccc4nc31)C2(C)C (stereo not drawn),3.2% (inactive),0.26
O=[N+]([O-])c1cccc(N2CCOCC2)c1,17.3% (inactive),4.88
OC(COCc1ccc(Cl)cc1)CN1CCN(c2cccc(Cl)c2)CC1 (stereo not drawn),37.3% (inactive),11.7
COc1ccc(C(=O)CSc2nc(=O)cc(N)n2-c2ccc(C)cc2)cc1OC,-12% (inactive),-11.4
O=C(CS(=O)(=O)Cc1ccccc1)N1CCN(Cc2ccc3c(c2)OCO3)CC1,12.5% (inactive),2.65
CN(CCc1ccccn1)S(=O)(=O)c1ccccc1,4.78% (inactive),-3.86
COc1ccc(C(=O)ON2C(=O)CCC2=O)cc1I,4.65% (inactive),-0.225
Cc1cc(NC(=O)c2ccccc2Cl)c(OC(=O)c2ccccc2Cl)cc1C,-5.73% (inactive),-9.05
O=C(Oc1ccccn1)C1COc2ccccc2O1 (stereo not drawn),-4.64% (inactive),-1.04
Cn1nnc2cc(NC(=O)NCc3ccco3)ccc21,9.79% (inactive),6.21
COc1cc(N2C(=O)c3cccc4c([N+](=O)[O-])ccc(c34)C2=O)ccc1-n1nc(C)cc1C,3.2% (inactive),-0.9
CC(=O)Nc1sc(/C(C#N)=C/c2ccc(N(C)C)cc2)nc1-c1ccc(C)cc1,2.79% (inactive),-2.29
O=[N+]([O-])c1ccccc1OCCCNCc1ccco1,11% (inactive),4.43
CC(C)(C)SCCNC(=S)Nc1ccccc1,32.6% (inactive),4.53
COC(=O)C1=C(C)N=C2SCCC(=O)N2C1/C=C/c1ccccc1 (stereo not drawn),-20.3% (inactive),-9.41
CCSc1ncc(Cl)c(C(=O)Nc2c(C)n(C)n(-c3ccccc3)c2=O)n1,-0.94% (inactive),-0.4
CC(=O)N(Cc1cc2ccc(C)cc2[nH]c1=O)c1ccc(C)cc1C,-16.5% (inactive),-2.06
O=C(O)CCCCN1Cc2ccccc2C1,2.35% (inactive),7.06
